APP 5UTR inh – inhibitors of APP translation via 5'UTR reporter, primary screen, APP 5'UTR luciferase, SH-SY5Y cells | SH-SY5Y APP 5'UTR-luciferase reporter, luminescence | inhibition, % at 2 µM | hit rate 0.82% among 190,000 | AID 1285, 2008;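 active = inhibition above a set limit, derived from the sample mean plus 3 SD, cut at about 45% in these data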
KLF5 inhibitor – KLF5 expression inhibitors, primary screen, DLD-1 cells, luminescence | hit rate 0.23% among 290,000 | inhibition, % at 5 µM | DLD-1 KLF5 promoter-luciferase reporter;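 active = inhibition above a per-plate limit of that plate's mean compound inhibition plus 3 SD, cut at about 60% in these data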;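 note: 0% = DMSO wells and 100% = LY294002 at 200 µM; higher means less KLF5 promoter-driven luciferase light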
IEC-6 tox-1 – cytotoxicity in IEC-6 intestinal epithelial cells, primary screen, cytotoxicity control for KLF5 inhibitor project, cell-based, luminescence | IEC-6 cytotoxicity, luminescence viability | hit rate 0.78% among 290,000 | inhibition, % at 5 µM;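 note: 0% = plate median of test compound wells and 100% = cytotoxic reference compound wells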
Ba/F3 V617F tox – reduced viability of JAK2V617F-dependent Ba/F3 cells, primary screen, JAK2V617F inhibitor project, cell-based, Ba/F3 EpoR-JAK2V617F, luminescence; ATP luminescence; hit rate 1.1% among 220,000; inhibition, % at 5.6 µM; AID 1446, 2008;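 active = inhibition above the campaign mean plus 3 SD over all tested compounds, cut at about 24% in these data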;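 note: cytokine-independent growth of Ba/F3 cells driven by EpoR plus mutant JAK2; 0% = DMSO-treated cells and 100% = JAK inhibitor I control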
BaF3 parental – parental Ba/F3 cell viability inhibition, counter-screen for JAK2V617F inhibitor project, murine pro-B, CellTiter-Glo luminescence; hit rate 1.1% among 220,000; inhibition, % at 5.6 µM; CellTiter-Glo ATP luminescence;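 active = inhibition above a per-campaign cutoff, the mean inhibition of all tested compounds plus 3 SD, cut at about 27% in these data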;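 note: 0% = DMSO wells and 100% = JAK Inhibitor I control wells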
KLF5 confirm – KLF5 expression inhibitors, confirmation, DLD-1 cells, luminescence; AID 1834, 2009; hit rate 79% among 610; DLD-1 KLF5 promoter firefly luciferase reporter; inhibition, % at 4 µM; shares compounds with KLF5 inhibitor;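 active = inhibition above a set limit taken from the earlier primary screen, cut at about 63% in these data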;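 note: 0% = DMSO wells and 100% = LY294002 at 200 µM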
IEC-6 tox-2 – cytotoxicity in rat IEC-6 cells, cytotoxicity control for KLF5 inhibitor project, cell-based, luminescence, triplicate | shares compounds with KLF5 inhibitor | IEC-6 rat intestinal cells, viability luminescence | inhibition, % at 4 µM | hit rate 56% among 610 | AID 1905, 2009; in the data active = inhibition above about 23%;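 note: cells exposed to compounds for 48 hours before viability read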
IEC-6 cytotox cf – cytotoxic compounds in IEC-6 epithelial cells, confirmation, cytotoxicity control, cell-based, luminescence. inhibition, % at 5 µM. shares compounds with IEC-6 tox-1. hit rate 63% among 1,900. IEC-6 rat intestinal epithelial viability;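 note: 0% = vehicle and 100% = reference cytotoxic drug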
* hit, by the source's call; nt = no result shown. This is a sample that favours compounds with a hit; in the whole collection about 1.9% have one here. Cut-off read from the data, not from the text of the source, unless noted: active = inhibition above about 22%; inactive = the rest.

SMILES	APP 5UTR inh	KLF5 inhibitor	IEC-6 tox-1	Ba/F3 V617F tox	BaF3 parental	KLF5 confirm	IEC-6 tox-2	IEC-6 cytotox cf
CCOC(=O)C1CCC/C1=N\NC(=O)CN(c1cc(OC)ccc1OC)S(=O)(=O)c1ccccc1 (stereo not given)	nt	16.5	3.4	nt	nt	nt	nt	nt
COc1cccc(Cn2c(NCc3cccnc3)nc3c2c(=O)n(C)c(=O)n3C)c1	32.8	83.9*	87.7*	90.7*	90.0*	96.7*	69.7*	81.0*
O=C(NN1CCOCC1)c1ccc(F)cc1	nt	-18.3	-6.0	nt	nt	nt	nt	nt
COc1cc2c(c(OC)c1OC)-c1ccc(NC(=O)c3ccccc3)c(=O)cc1[C@@H](NC(C)=O)CC2	nt	77.3*	86.6*	nt	nt	64.5*	49.4*	48.9*
COc1ccc(-c2nn(-c3ccccc3)cc2/C=N/NC(N)=S)cc1OC	95.1*	69.5*	72.0*	82.1*	82.5*	71.1*	59.4*	61.7*
COc1ccc(NS(=O)(=O)c2cc(C)ccc2NC(=O)c2cc(C)oc2C)cc1	95.2*	62.5*	81.8*	75.1*	78.7*	81.0*	62.1*	62.2*
CCOCCOC(=O)c1[nH]c2c(c1C)C(=O)CC(c1ccccc1)C2 (stereo not given)	nt	77.6*	91.2*	nt	nt	87.0*	65.9*	76.2*
COc1ccc(/C=N/N2CCN(Cc3ccccc3)CC2)cc1	nt	-38.7	-7.2	nt	nt	nt	nt	nt
COc1cc2c(cc1OC)C(C)N(C(=O)c1cc(C)on1)CC2 (stereo not given)	nt	74.1*	85.4*	nt	nt	88.6*	54.4*	54.5*
COC(=O)c1cc(S(=O)(=O)NC2CCCCC2)cn1C	nt	-18.3	-2.0	nt	nt	nt	nt	nt
COc1ccc(CCNS(=O)(=O)c2ccc(-c3ccc(=O)[nH]n3)o2)cc1OC	nt	-24.6	7.1	nt	nt	nt	nt	nt
Cc1csc(NC(=O)c2cc3c(s2)CCCC3)n1	-164.6	-42.6	9.0	5.8	8.2	nt	nt	nt
O=C(O)c1cc(N=Nc2c(O)ccc3ccccc23)cc(C(=O)O)c1	-10.1	-9.2	10.2	-1.6	-0.4	nt	nt	nt
CCOc1ccc(S(=O)(=O)Nc2cc(OC)ccc2OC)cc1	93.3*	72.7*	89.5*	80.0*	80.1*	82.5*	59.4*	62.0*
COc1ccc(/C=N/NC(=O)CNC(=O)c2ccncc2)cc1OC	nt	-6.9	6.7	nt	nt	nt	nt	nt
COc1ccc(S(=O)(=O)Nc2ccccn2)cc1	nt	-58.2	-5.4	nt	nt	nt	nt	nt
N#C/C(=C\c1ccc([N+](=O)[O-])cc1)c1ccccn1	-25.1	-144.9	13.2	1.1	0.5	nt	nt	nt
Cc1c(/C=N\NC(=O)C2COc3ccccc3O2)c2ccccc2n1C (stereo not given)	91.4*	74.3*	80.1*	77.6*	75.7*	82.3*	75.5*	61.4*
CCCCCOC(=O)c1[nH]c2c(c1C)C(=O)CC(c1ccco1)C2 (stereo not given)	95.3*	78.5*	93.9*	94.7*	94.6*	87.6*	77.1*	79.3*
CN1/C(=C/C=C(/C#N)C(N)=O)C(C)(C)c2ccccc21	68.5*	68.8*	47.3*	78.5*	62.4*	60.3	36.1*	44.4*
CCN(CC)c1ccc(-c2nn3c(-c4ccccc4OC)nnc3s2)cc1	93.9*	79.9*	92.9*	93.3*	87.1*	91.3*	72.0*	77.3*
O=C(Nc1nnc(SCc2ccc(Cl)cc2)s1)C1CC(=O)N(Cc2ccccc2)C1 (stereo not given)	2.5	-21.8	3.1	3.0	3.0	nt	nt	nt
CC(C)N1CCc2c(sc(NC(=O)c3ccc([N+](=O)[O-])o3)c2C(N)=O)C1	nt	71.7*	99.1*	nt	nt	54.6	89.8*	85.9*

Source: PubChem BioAssay
